The whole screen tested about 5,500 compounds, of which about 2,000 (36%) were called active. Inconclusive results (about 18%) are left out. No stated cut-off is given here; in the data, active means normalized growth mostly below about 0.91 (no sharp cut-off); inconclusive means no clear call, values can overlap the other calls; inactive means mostly above about 0.92. Some of the results follow.
Experiment: chemical genetic growth profiling, strain panel (AID 1159580);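 further: tested at 20 µM; growth read once vehicle control cultures reached saturation at 30 °C; 1 = growth at the plate median or of vehicle wells; lower values mean less growth of the strain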
Conditions: S. cerevisiae deletion strains, growth OD

Measured: normalized growth

CC(=O)c1c(O)cc(O)cc1O
inactive: locus YAL021C, strain ccr4, active compounds read low 1.04 | locus YAL026C, strain drs2, active compounds read low 0.987 | locus YAL030W, strain snc1, active compounds read low 0.981 | locus YBL061C, strain skt5, active compounds read low 0.985 | locus YBR009C, strain hhf1, active compounds read low 1.02 | locus YBR023C, strain chs3, active compounds read low 0.995 | locus YBR171W, strain sec66, active compounds read low 0.964 | locus YBR231C, strain swc5, active compounds read low 0.947 | locus YBR279W, strain paf1, active compounds read low 0.991 | locus YCL011C, strain gbp2, active compounds read low 0.978 | locus YCL016C, strain dcc1, active compounds read low 1.03 | locus YCL061C, strain MRC1, active compounds read low 1 | locus YCL069W, strain vba3, active compounds read low 0.949 | locus YCR088W, strain abp1, active compounds read low 0.967 | locus YDL005C, strain med2, active compounds read low 0.97 | locus YDL040C, strain nat1, active compounds read low 0.973 | locus YDR001C, strain nth1, active compounds read low 0.981 | locus YDR069C, strain doa4, active compounds read low 0.937 | locus YDR137W, strain rgp1, active compounds read low 1.01 | locus YDR159W, strain sac3, active compounds read low 0.967 | locus YDR195W, strain ref2 0.914 | locus YDR297W, strain sur2, active compounds read low 0.982 | locus YDR334W, strain swr1, active compounds read low 0.96 | locus YDR335W, strain msn5, active compounds read low 0.973 | locus YDR392W, strain spt3, active compounds read low 0.952 | locus YEL003W, strain gim4, active compounds read low 0.979 | locus YEL037C, strain rad23, active compounds read low 0.974 | locus YEL061C, strain CIN8 (second series), active compounds read low 0.961 | locus YER015W, strain faa2, active compounds read low 0.988 | locus YER016W, strain bim1, active compounds read low 0.972 | locus YER111C, strain swi4, active compounds read low 0.975 | locus YER155C, strain BEM2 (second series), active compounds read low 0.969 | locus YFR010W, strain ubp6, active compounds read low 0.948 | locus YGL167C, strain pmr1, active compounds read low 0.992 | locus YGL173C, strain kem1, active compounds read low 0.993 | locus YGL227W, strain vid30, active compounds read low 0.968 | locus YGL240W, strain doc1, active compounds read low 0.981 | locus YGL253W, strain hxk2, active compounds read low 0.938 | locus YHR013C, strain ard1, active compounds read low 0.985 | locus YHR027C, strain rpn1, active compounds read low 0.997 | locus YHR030C, strain SLT2, active compounds read low 0.986 | locus YHR079C, strain IRE1, active compounds read low 0.974 | locus YHR142W, strain chs7, active compounds read low 0.988 | locus YJL092W, strain hpr5, active compounds read low 0.978 | locus YJL095W, strain BCK1 (second series), active compounds read low 0.981 | locus YJL095W, strain BCK1, active compounds read low 0.992 | locus YJL115W, strain asf1, active compounds read low 0.999 | locus YJL129C, strain trk1, active compounds read low 0.977 | locus YJL154C, strain vps35, active compounds read low 0.973 | locus YJL164C, strain tpk1, active compounds read low 1.02 | locus YJL166W, strain qcr8, active compounds read low 0.989 | locus YJL187C, strain SWE1, active compounds read low 0.99 | locus YJR066W, strain TOR1, active compounds read low 0.952 | locus YKL160W, strain elf1, active compounds read low 1.03 | locus YKR026C, strain gcn3, active compounds read low 0.948 | locus YKR091W, strain srl3, active compounds read low 0.988 | locus YLL001W, strain dnm1, active compounds read low 0.978 | locus YLL026W, active compounds read low 0.998 | locus YLL041C, strain sdh2, active compounds read low 0.983 | locus YLR027C, strain aat2, active compounds read low 0.993 | locus YLR113W, strain HOG1, active compounds read low 0.97 | locus YLR221C, strain rsa3, active compounds read low 0.955 | locus YLR258W, strain gsy2, active compounds read low 0.989 | locus YLR262C, strain YPT6 (second series), active compounds read low 1.06 | locus YLR320W, strain mms22, active compounds read low 0.978 | locus YLR342W, strain FKS1, active compounds read low 0.978 | locus YLR357W, strain rsc2, active compounds read low 0.982 | locus YLR370C, strain arc18, active compounds read low 0.961 | locus YLR384C, strain iki3, active compounds read low 0.973 | locus YML120C, strain ndi1, active compounds read low 0.998 | locus YMR058W, strain fet3, active compounds read low 0.975 | locus YMR125W, strain sto1, active compounds read low 0.958 | locus YMR129W, active compounds read low 0.978 | locus YMR205C, strain PFK2, active compounds read low 1.03 | locus YMR231W, strain pep5, active compounds read low 0.968 | locus YNL071W, strain lat1, active compounds read low 0.984 | locus YNL183C, strain NPR1, active compounds read low 0.938 | locus YNL209W, strain ssb2, active compounds read low 0.997 | locus YNL248C, strain rpa49, active compounds read low 1.01 | locus YNL322C, strain KRE1 (second series), active compounds read low 0.99 | locus YNR049C, strain mso1, active compounds read low 0.978 | locus YOR001W, strain rrp6, active compounds read low 0.922 | locus YOR070C, strain gyp1, active compounds read low 0.988 | locus YOR080W, strain dia2, active compounds read low 0.962 | locus YOR083W, strain WHI5, active compounds read low 1.03 | locus YOR106W, strain vam3, active compounds read low 1.04 | locus YOR231W, strain MKK1, active compounds read low 0.982 | locus YOR265W, strain rbl2, active compounds read low 0.976 | locus YOR270C, strain vph1, active compounds read low 1.01 | locus YOR290C, strain snf2, active compounds read low 1.03 | locus YPL051W, strain arl3, active compounds read low 0.965 | locus YPL078C, strain atp4, active compounds read low 1.03 | locus YPL106C, strain sse1, active compounds read low 0.958 | locus YPL240C, strain hsp82, active compounds read low 0.979 | locus YPL256C, strain CLN2, active compounds read low 0.973

Source: PubChem BioAssay AID1159580 (chemical genetic matrix, 2015)
